From PubChem BioAssay
Activity calls are given as the source filed them.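 The calls were made as follows, unless noted: active = mean inhibition above 46.68%, the untreated control wells mean plus 3 SD; inactive = the rest.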

Key:
[1] = target: Nuclear receptor coactivator 3 (Homo sapiens) (UniProt Q9Y6Q9); experiment: SRC3 coactivator transcriptional activity inhibitors, confirmation, cell-based, luminescence, quadruplicate (AID 588792;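 active = mean inhibition over 43.08%, the solvent-only control mean plus 3 SD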;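 also: 0% = DMSO treated cells and 100% = gossypol at 36 µM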); conditions: HEK293 GAL4-SRC3 luciferase reporter, at 3.6 µM, hits give high values
[2] = tested on: transactivating tegument protein VP16 (Human herpesvirus 1), Gal4-VP16 luciferase reporter; experiment: VP16 transactivation inhibitors, counter-screen for SRC3 inhibitor project, cell-based, luminescence, high throughput (AID 588794; in the data active = inhibition above about 30%); conditions: mammalian cells, VP16-driven luciferase reporter luminescence; at 3.6 µM; hits give high values
[3] = target: Nuclear receptor coactivator 1 (Homo sapiens) (UniProt Q15788); experiment: SRC1 coactivator transcriptional activity inhibitors, confirmation, cell-based, luminescence, quadruplicate (AID 588820); conditions: HEK293 GAL4-SRC1 luciferase reporter, at 3.6 µM, hits give high values;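 also: 0% = DMSO wells and 100% = gossypol 36 µM treated wells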
[4] = VP16 transactivation inhibitors, counter-screen for SRC1 inhibitor project, cell-based, luminescence, high throughput (AID 588824; in the data active = inhibition above about 25%); conditions: cell-based VP16 transactivation luciferase luminescence; at 3.6 µM; hits give high values
[5] = StAR promoter reporter inhibitors, counter-screen for LRH-1 inverse agonist project, cell-based, luminescence, high throughput (AID 651611; in the data active = inhibition above about 28%); conditions: StAR promoter luciferase reporter counterscreen, at 3.6 µM, hits give high values
[6] = target: Nuclear receptor subfamily 5 group A member 2 (Homo sapiens) (UniProt O00482); experiment: LRH-1 (NR5A2) inverse agonists, retest, confirmation, cell-based, luminescence (AID 651613; in the data active = inhibition above about 42%;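 also: HEK293T cells co-transfected with LRH-1 and StAR promoter luciferase reporter; 0% = vehicle wells and 100% = parental cells lacking receptor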); conditions: cell-based LRH-1 luciferase reporter, inverse agonism; at 3.6 µM; hits give high values
[7] = target: Steroidogenic factor 1 (Homo sapiens) (UniProt Q13285); experiment: SF1 (NR5A1) inverse agonists, counter-screen for LRH-1 inverse agonist project, cell-based, luminescence, high throughput (AID 651614; in the data active = inhibition above about 44%;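 also: cells cotransfected with StAR promoter reporter and SF1 expression vector; 0% = vehicle on cells with receptor and 100% = vehicle on cells lacking receptor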); conditions: cell-based SF1 luciferase reporter, at 3.6 µM, hits give high values
[8] = VP16 transactivation reporter inhibitors, counter-screen for LRH-1 inverse agonist project, cell-based, luminescence, high throughput (AID 651615; in the data active = inhibition above about 33%); conditions: Gal4-VP16 luciferase reporter cells, at 3.6 µM, hits give high values

Measured: inhibition

Sequence of Nuclear receptor subfamily 5 group A member 2 (Homo sapiens) (O00482 whole entry, looked up): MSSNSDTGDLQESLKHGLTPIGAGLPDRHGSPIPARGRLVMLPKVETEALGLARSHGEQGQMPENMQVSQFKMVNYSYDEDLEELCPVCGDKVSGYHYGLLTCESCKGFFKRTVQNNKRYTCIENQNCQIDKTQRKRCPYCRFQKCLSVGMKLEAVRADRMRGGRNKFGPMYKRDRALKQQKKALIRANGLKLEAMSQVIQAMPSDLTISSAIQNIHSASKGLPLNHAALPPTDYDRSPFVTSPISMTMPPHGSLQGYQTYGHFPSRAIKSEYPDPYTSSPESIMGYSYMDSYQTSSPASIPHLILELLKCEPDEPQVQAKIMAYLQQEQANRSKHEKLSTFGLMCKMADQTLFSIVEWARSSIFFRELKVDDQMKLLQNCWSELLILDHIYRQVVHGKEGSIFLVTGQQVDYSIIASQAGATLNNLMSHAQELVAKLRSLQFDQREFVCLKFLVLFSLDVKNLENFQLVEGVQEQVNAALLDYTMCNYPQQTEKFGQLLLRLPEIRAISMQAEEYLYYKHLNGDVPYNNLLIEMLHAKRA
Sequence of Steroidogenic factor 1 (Homo sapiens) (Q13285 whole entry, looked up, the tested form may be a part): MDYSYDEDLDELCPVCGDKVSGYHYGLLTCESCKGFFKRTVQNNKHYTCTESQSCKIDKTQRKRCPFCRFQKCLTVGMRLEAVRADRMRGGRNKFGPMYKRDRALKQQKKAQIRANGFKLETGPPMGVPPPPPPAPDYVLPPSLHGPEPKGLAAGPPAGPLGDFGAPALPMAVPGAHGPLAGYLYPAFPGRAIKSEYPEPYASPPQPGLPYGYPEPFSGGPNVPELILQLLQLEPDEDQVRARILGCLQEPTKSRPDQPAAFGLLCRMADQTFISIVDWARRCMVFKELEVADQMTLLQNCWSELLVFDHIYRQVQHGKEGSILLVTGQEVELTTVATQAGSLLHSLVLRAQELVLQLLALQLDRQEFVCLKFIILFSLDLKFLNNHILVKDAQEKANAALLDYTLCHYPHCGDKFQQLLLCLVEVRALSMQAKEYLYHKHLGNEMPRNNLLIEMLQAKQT
Sequence of Nuclear receptor coactivator 3 (Homo sapiens) (Q9Y6Q9 whole entry, looked up, the tested form may be a part): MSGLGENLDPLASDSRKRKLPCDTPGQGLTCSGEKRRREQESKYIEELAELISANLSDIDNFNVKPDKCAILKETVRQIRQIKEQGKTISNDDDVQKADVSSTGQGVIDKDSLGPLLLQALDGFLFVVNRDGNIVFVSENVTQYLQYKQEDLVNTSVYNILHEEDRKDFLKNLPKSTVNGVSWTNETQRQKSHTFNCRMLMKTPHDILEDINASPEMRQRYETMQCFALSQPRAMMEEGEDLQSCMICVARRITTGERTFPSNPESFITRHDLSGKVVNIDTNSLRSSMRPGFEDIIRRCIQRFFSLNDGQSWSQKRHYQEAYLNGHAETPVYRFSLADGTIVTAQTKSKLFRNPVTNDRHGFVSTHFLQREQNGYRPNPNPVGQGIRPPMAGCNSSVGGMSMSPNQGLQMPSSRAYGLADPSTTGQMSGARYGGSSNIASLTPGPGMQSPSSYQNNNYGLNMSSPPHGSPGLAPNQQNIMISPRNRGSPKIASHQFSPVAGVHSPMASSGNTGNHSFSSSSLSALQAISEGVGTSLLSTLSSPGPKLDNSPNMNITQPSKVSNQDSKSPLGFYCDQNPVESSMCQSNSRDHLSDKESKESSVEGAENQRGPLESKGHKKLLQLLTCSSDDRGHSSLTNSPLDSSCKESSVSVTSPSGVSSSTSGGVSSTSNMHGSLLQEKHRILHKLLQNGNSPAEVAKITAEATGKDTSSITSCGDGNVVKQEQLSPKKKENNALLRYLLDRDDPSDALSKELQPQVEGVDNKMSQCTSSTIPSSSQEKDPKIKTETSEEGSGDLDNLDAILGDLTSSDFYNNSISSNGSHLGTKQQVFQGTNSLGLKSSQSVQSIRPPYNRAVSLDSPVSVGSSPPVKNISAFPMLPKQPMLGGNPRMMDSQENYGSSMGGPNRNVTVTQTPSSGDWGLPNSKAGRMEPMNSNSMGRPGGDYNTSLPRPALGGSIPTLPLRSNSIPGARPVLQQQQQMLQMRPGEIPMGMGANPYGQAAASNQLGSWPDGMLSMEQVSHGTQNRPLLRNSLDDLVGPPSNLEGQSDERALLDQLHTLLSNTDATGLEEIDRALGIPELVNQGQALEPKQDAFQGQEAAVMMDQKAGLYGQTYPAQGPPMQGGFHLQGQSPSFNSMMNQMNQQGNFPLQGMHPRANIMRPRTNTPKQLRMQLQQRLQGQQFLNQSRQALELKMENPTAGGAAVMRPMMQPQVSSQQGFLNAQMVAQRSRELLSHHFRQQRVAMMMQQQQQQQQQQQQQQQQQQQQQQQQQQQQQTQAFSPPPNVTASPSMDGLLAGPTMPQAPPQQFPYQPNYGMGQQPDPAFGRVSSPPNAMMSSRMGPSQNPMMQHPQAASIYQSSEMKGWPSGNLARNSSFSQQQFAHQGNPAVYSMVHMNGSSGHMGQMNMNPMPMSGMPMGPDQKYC
Sequence of Nuclear receptor coactivator 1 (Homo sapiens) (Q15788 whole entry, looked up, the tested form may be a part): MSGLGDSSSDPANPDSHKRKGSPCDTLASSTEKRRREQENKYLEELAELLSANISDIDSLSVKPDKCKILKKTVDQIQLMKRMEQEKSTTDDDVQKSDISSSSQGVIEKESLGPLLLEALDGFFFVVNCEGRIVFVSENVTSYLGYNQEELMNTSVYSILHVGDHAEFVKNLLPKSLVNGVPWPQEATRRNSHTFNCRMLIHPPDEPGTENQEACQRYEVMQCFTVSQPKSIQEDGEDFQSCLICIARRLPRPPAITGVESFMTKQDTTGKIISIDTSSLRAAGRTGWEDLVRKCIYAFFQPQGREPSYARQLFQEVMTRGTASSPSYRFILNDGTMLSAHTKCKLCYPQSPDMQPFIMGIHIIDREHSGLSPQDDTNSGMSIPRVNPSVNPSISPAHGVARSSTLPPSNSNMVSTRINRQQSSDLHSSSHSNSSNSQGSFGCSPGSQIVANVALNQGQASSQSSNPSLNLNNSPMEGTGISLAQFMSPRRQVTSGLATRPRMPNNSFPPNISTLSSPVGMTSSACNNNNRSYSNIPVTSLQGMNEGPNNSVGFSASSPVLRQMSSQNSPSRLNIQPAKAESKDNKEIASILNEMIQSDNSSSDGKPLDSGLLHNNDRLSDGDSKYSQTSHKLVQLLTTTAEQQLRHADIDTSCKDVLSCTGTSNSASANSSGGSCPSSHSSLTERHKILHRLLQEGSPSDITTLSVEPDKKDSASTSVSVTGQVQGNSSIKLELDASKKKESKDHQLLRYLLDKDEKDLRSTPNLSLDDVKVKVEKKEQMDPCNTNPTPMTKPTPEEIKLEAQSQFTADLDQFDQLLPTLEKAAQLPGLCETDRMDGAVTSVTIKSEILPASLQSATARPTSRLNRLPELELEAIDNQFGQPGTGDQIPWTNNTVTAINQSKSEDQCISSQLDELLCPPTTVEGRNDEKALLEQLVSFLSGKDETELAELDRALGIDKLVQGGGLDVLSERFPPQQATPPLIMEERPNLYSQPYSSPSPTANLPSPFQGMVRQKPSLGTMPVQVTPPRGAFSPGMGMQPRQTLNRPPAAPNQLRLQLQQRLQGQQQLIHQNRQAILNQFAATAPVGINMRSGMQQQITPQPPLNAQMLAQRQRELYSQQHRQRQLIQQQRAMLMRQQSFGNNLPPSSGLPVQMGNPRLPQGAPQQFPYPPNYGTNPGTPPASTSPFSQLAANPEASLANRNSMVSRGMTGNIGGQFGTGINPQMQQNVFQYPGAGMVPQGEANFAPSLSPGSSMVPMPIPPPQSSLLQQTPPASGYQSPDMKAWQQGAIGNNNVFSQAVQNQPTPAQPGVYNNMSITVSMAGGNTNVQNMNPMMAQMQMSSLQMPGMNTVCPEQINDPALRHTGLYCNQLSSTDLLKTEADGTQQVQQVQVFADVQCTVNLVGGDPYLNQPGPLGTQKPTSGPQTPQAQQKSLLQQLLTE

O=C(Nc1ccon1)c1nc[nH]c1C(=O)NCc1ccccc1
active: [2] 52.7% | [4] 53.3% | [5] 50.5% | [6] 58.4% | [7] 51% | [8] 68%
inactive: [1] 35.1% | [3] 27.6%

CC1CCc2nc(NC(=O)CSc3nc4ccccc4o3)sc2C1 (stereo not given)
inactive: [1] 14.2% | [2] 15.8% | [3] -11.1% | [4] -33.6% | [5] 5.74% | [6] -27.5% | [7] 7.34% | [8] -33.5%

CC(=NNC(=S)Nc1ccccc1Cl)c1ccccn1
active: [2] 71.8% | [4] 73% | [5] 84.3% | [6] 106% | [7] 91.1% | [8] 83.9%
inactive: [1] 41.9% | [3] 18.6%

CCc1ccc(/C=C/c2c[nH]c3ccccc23)[n+](CC)c1
active: [2] 43.6% | [4] 58% | [5] 39.4% | [6] 87.6% | [7] 74% | [8] 75.8%
inactive: [1] 29.8% | [3] 24.4%

Cc1cc(C)nc(NC(=O)c2ccc(COc3ccccc3Cl)cc2)c1
inactive: [1] 36.6% | [3] 25.2%
active: [2] 45.3% | [4] 42.7% | [5] 38.9% | [6] 65.1% | [7] 67.1% | [8] 57.7%

N=c1c2c(n(Cc3ccc(Br)cc3)c3c1CCC3)CCCC2
inactive: [3] 45.7%
active: [1] 51.3% | [2] 67.7% | [4] 70.5% | [5] 60.2% | [6] 111% | [7] 86.3% | [8] 89.9%

CN(Cc1cnc2nc(N)nc(N)c2n1)c1ccc(C(=O)NC(CCC(=O)O)C(=O)O)cc1C(F)(F)F (stereo not given)
active: [1] 60.4% | [3] 51.9% | [5] 79.6% | [6] 56.4% | [7] 49.1%
inactive: [2] 7.16% | [4] 5.94% | [8] 21.3%

CCC(NC(=O)Nc1nnc(C(F)(F)F)s1)(C(F)(F)F)C(F)(F)F
active: [1] 60.7% | [2] 82% | [3] 50.1% | [4] 85.6% | [5] 79.3% | [6] 103% | [7] 90.6% | [8] 90.5%

NCCCNc1nc(N)c([N+](=O)[O-])c(NC2CCCCC2)n1
inactive: [3] 7.71%
active: [1] 62.2% | [2] 42.4% | [4] 27.1% | [5] 84.7% | [6] 98.5% | [7] 82.5% | [8] 88.1%

Clc1ccc(OCCN2CCN(c3ncnc4sccc34)CC2)cc1
inactive: [1] 14.2% | [3] -17.4%
active: [2] 40.4% | [4] 42.2% | [5] 34.8% | [6] 58.5% | [7] 50.2% | [8] 46.7%

CCCCCn1c2c(c(=N)c3ccccc31)CCC2
active: [1] 45.1% | [2] 61.1% | [4] 60% | [5] 44.3% | [6] 108% | [7] 83% | [8] 90.9%
inactive: [3] 32%

COc1ccc(N=C(NN)c2ccc3ccccc3n2)cc1
inactive: [1] -51.2% | [2] -47.1% | [3] -105% | [4] -65% | [5] -92.3% | [6] -81.3% | [7] -83.5% | [8] -96.2%

O=c1c2ccccc2sc2ccc(C#CC3(O)CCCCC3)cc12
active: [1] 87.4% | [2] 84.4% | [3] 76.2% | [4] 75% | [5] 84.3% | [6] 56% | [7] 76.5% | [8] 71.2%

Nc1ncn([C@@H]2O[C@H](CO)[C@@H](O)[C@H]2O)c(=O)n1
inactive: [3] -17.7%
active: [1] 76.7% | [2] 57.1% | [4] 45.7% | [5] 69.6% | [6] 90.2% | [7] 82.3% | [8] 80.9%

Cc1ccc(-n2c(-c3ccccc3)c[n+]3c2CCc2ccccc2-3)c(C)c1
active: [1] 61.7% | [2] 68.1% | [4] 69.4% | [5] 57.4% | [6] 107% | [7] 87.7% | [8] 91.7%
inactive: [3] 42.5%
